36 compounds from PubChem BioAssay (NCI) can be followed below.

Each structure is given as a SMILES string. “And” between values parts separate entries of the source, which are not always exact repeats. Equal entries are not always repeated. About 79,000 compounds went through this panel and 15% of them were active in at least one assay; those are over-represented in the sample as a whole. Values without a mark were called inactive. The source made the active and inactive calls. Rule as the data show it: active = growth inhibition above about 70%; inactive = the rest.

The nature of test [1]: NCI Yeast Anticancer Drug Screen. Data for the rad50 strain (AID 155).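 Also: 0% = growth of vehicle-only cultures of the same strain.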 The conditions noted are these: S. cerevisiae rad50 strain growth inhibition, active compounds read high; at 50.0 µM unless noted. A digest of the protocol: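 Cells are treated with compound, grown, and their growth is then scored against vehicle-only cultures of the same repair-deficient yeast strain.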
Test [2] can be described thus: NCI Yeast Anticancer Drug Screen. Data for the mec2-1 strain (AID 157). To be noted: S. cerevisiae mec2-1 strain, active compounds read high; at 50.0 µM unless noted. A digest of the protocol: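 Cells of the genetically defined mec2-1 yeast strain are incubated with test compound. Inhibition of growth is calculated against vehicle-treated controls.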
Test [3] in a line: NCI Yeast Anticancer Drug Screen. Data for the sgs1 mgt1 strain (AID 161).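 Also: 0% = growth of cultures given vehicle only.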 To be noted: S. cerevisiae sgs1 mgt1 strain, active compounds read high; at 50.0 µM unless noted. A digest of the protocol: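 Read-out: growth inhibition vs vehicle controls. Cells: mutant yeast strain deficient in DNA damage repair.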
A short description of test [4]: NCI Yeast Anticancer Drug Screen. Data for the cln2 rad14 strain (AID 165).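 Also: 0% = growth equal to vehicle treated cultures.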 To be noted: S. cerevisiae cln2 rad14 strain, active compounds read high; at 50.0 µM unless noted. A digest of the protocol:
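The screen exposed genetically defined yeast (cln2 rad14) to test compounds and scored growth inhibition relative to vehicle-treated controls.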

Test [5] can be described thus: NCI Yeast Anticancer Drug Screen. Data for the bub3 strain (AID 167). The conditions noted are these: S. cerevisiae bub3 mutant strain, active compounds read high; at 50.0 µM unless noted. A digest of the protocol:
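Part of a panel of yeast mutants defective in DNA damage repair or cell cycle regulation. Each strain is grown with compound, and inhibition is calculated relative to solvent-treated cultures.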

Test [6] in a line: NCI Yeast Anticancer Drug Screen. Data for the mlh1 rad18 strain (AID 175). To be noted: S. cerevisiae mlh1 rad18 strain growth inhibition, active compounds read high; at 50.0 µM unless noted. A digest of the protocol: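 Compound-treated yeast growth, normalised to vehicle controls. Strain bears defined DNA repair mutations.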

For `Cc1ccc2nc(-c3ccc(F)cc3)cc(C(=O)O)c2c1`, the growth inhibition in test [1] was 9.9%; in test [2], 2.05%; in test [3], 6.25%; in test [4], 17.9%; in test [5] it was 10.2%; in test [6], 26.1%.

As for `CC(C)(O)C[N+](=O)[O-]`, the growth inhibition in test [1] was 5.85%; in test [2] it was -1.8%; in test [3], 0.85%; in test [4] it was -7.7%; in test [5] it was 0%; in test [6], 3.05%.

For the compound `CC(C)(O)C(O)c1ccccc1` (stereo unspecified), the growth inhibition in test [1] is 10.9%; in test [2] it was 7%; in test [3], 9.1%; in test [4], 2.3%; in test [5] it was 1%; in test [6], 1.35%.

Regarding `COc1cc2c(c(OC)c1OC)-c1ccc(SC)c(=O)cc1[C@@H](NC(=O)CCl)CC2`, the growth inhibition in test [1] was -2.1%; in test [2], 19.6%; in test [3] it was 0.5%; in test [4], 6.85%; in test [5], 16.6%; in test [6] it was 15.6%.

With `[N-]=[N+]=CC(=O)C1OC12C1CC3CC(C1)CC2C3` (stereo unspecified), the growth inhibition in test [1] was -9.2%; in test [2], -5.85%; in test [3], 2.45%; in test [4], -6.25%; in test [5], 5.2%; in test [6] it was 4.55%.

In the case of `O=[N+]([O-])C(C(Cl)=C(Cl)Cl)=C(N1CCOCC1)N1CCOCC1`, the growth inhibition in test [1] is -25.2%; in test [2], -21.1%; in test [3] it was -19.1%; in test [4] it was -9.6%; in test [5], 5.1%; in test [6], 1.85%.

In the case of `COc1c2c(cc3c1C(=O)c1c(O)cccc1C3=O)CC(O)CC2` (stereo unspecified), the growth inhibition in test [1] was -14.7%; in test [2], -33.2%; in test [3], -13.4%; in test [4] it was -10.5%; in test [5], 2.8%; in test [6], -22.9%.

With `CN(C)C(=S)Oc1ccc(-c2c(-c3ccccc3)oc3ccc4ccccc4c23)cc1`, the growth inhibition in test [1] is 28.2%; in test [2], -4.05%; in test [3], 7.95%; in test [4], 10.8%; in test [5], -0.1%; in test [6], 9.4%.

On to `Cc1cccc(C)c1NC(=O)CCc1nnc2s/c(=C\c3ccc(N(C)C)cc3)c(=O)n12`, for which the growth inhibition in test [1] is 29.8%; in test [2], 30.1%; in test [3], 25.6%; in test [4], 0.15%; in test [5], 4.85%; in test [6], 10.3%.

Take `O=C1NCCN1/N=C/c1ccc([N+](=O)[O-])o1`: the growth inhibition in test [1] is 26.4%; in test [2], 9.35%; in test [3], 37.5%; in test [4] it was -29.9%; in test [5] it was 14.4%; in test [6], 25.9%.

As to `CN(C)c1c2ccccc2c(NC=O)c2ccccc12`, the growth inhibition in test [1] was 3.45%; in test [2] it was -14.9%; in test [3] it was 11.7%; in test [4], 24.6%; in test [5], -1.05%; in test [6] it was 9%.

For `CC1(CI)COC(c2ccccc2)(C2CCCCC2)OC1` (stereo unspecified), the growth inhibition in test [1] was 2.95%; in test [2], -5.15%; in test [3] it was 5.2%; in test [4] it was 35.3%; in test [5] it was -16.2%; in test [6], 15.9%.

On to `CCN(CC)C(=O)CCn1cc(F)c(=O)[nH]c1=O`, for which the growth inhibition is -65.8% in test [1]; -51% in test [2]; -35% in test [3]; 1.65% in test [4]; -25.8% in test [5]; -15.9% in test [6].

Consider `COc1ccc2cc(N3CCCC3)ccc2c1`, for which the growth inhibition in test [1] was 7.8%; in test [2], -7.35%; in test [3] it was 6.15%; in test [4], -14.8%; in test [5], -7.55%; in test [6] it was -37.8%.

Take `COc1c(OC2OC(CO)C(O)C(O)C2O)cc2c(c1OC)-c1ccc(OC)c(=O)cc1[C@@H](NC(C)=O)CC2` (stereo partly specified): the growth inhibition is -4.2% in test [1]; 9.6% in test [2]; 3.8% in test [3]; 3.65% in test [4]; -0.1% in test [5]; 8.05% in test [6].

For the compound `CC1CCCN1c1ccnc2cc(Cl)ccc12` (stereo unspecified), the growth inhibition is 11.9% in test [1]; -3.3% in test [2]; 7.15% in test [3]; -2.2% in test [4]; 8.25% in test [5]; 20.3% in test [6].

For the compound `O=C(NNC(=O)c1ccc2ccccc2c1)c1ccc(Cl)cc1`, the growth inhibition in test [1] was -19.2%; in test [2], -51%; in test [3] it was -11%; in test [4], 3.55%; in test [5] it was -13.6%; in test [6], -9.75%.

With `CCOC(=O)c1c(-c2ccc([N+](=O)[O-])cc2)cn(-c2ccc(OC)cc2)c1C`, the growth inhibition in test [1] was 13.2%; in test [2], 7.1%; in test [3], 12.4%; in test [4], 4.35%; in test [5], -0.65%; in test [6], 1%.

Take `CC(O)c1ccc[cH-]1.CC(O)c1ccc[cH-]1.[Fe+2]` (stereo unspecified): the growth inhibition in test [1] was -22%; in test [2] it was 4%; in test [3], -5.55%; in test [4], -33.1%; in test [5], 28.7%; in test [6], 5.7%.

Consider `Cc1ncc(CO)c(CO)c1O`, for which the growth inhibition in test [1] was 3.05% and -8.25%; in test [2], -2.95% and -14%; in test [3], -4.2%; in test [4] it was 2.4%; in test [5], 7%; in test [6], 45.8% and -5.65%.

Turning to `CC(C)=CCCC(C)CCOc1cccc(C)c1` (stereo unspecified), the growth inhibition was 3.65% in test [1]; 8.3% in test [2]; -6.95% in test [3]; -37.5% in test [4]; 11.6% in test [5]; 1.2% in test [6].

Turning to `c1ccc2nc(CCC3CCCCN3)ccc2c1` (stereo unspecified), the growth inhibition is 7.2% in test [1]; 7.5% in test [2]; -9.7% in test [3]; -14.2% in test [4]; -2.1% in test [5]; 17.1% in test [6].

For the compound `O=S1(=O)C(c2cccc(F)c2)=C(O)c2cc3ccccc3nc21`, the growth inhibition in test [1] was 15.8%; in test [2], 5.45%; in test [3], 11.6%; in test [4], -20.6%; in test [5] it was -23.8%; in test [6], 9.45%.

For the compound `Cc1nc2ccccc2c(=O)n1NC(=O)Cc1ccccc1`, the growth inhibition is -22.6% in test [1]; -11.1% in test [2]; -7.45% in test [3]; 2.2% in test [4]; -12.4% in test [5]; -23.1% in test [6].

Regarding `O=c1[nH]c2cc(Cl)c([N+](=O)[O-])cc2o1`, the growth inhibition in test [1] is 12.1%; in test [2], -0.5%; in test [3], -0.5%; in test [4], -18.1%; in test [5] it was -14.9%; in test [6] it was 16.7%.

Regarding `Cc1nnc(-n2cccc2)s1`, the growth inhibition is 0.8% in test [1]; -18.9% in test [2]; -5.3% in test [3]; -3.55% in test [4]; -4.1% in test [5]; 3.25% in test [6].

Regarding `CN(C)c1nc(N(C)C)nc(N(C)CN(C)c2ccc(Cl)cc2)n1`, the growth inhibition in test [1] was -11.3%; in test [2], -23.3%; in test [3], -26.8%; in test [4], -11.3%; in test [5], -49%; in test [6], -16.4%.

Consider `OC(CN1CCCCC1)c1cc(-c2ccccc2)no1` (stereo unspecified), for which the growth inhibition was 31.8% in test [1]; 11.6% in test [2]; 33.5% in test [3]; 24.6% in test [4]; 23.6% in test [5]; 16.4% in test [6].

`Oc1cc(O)c2cc(O)c(-c3ccc(O)c(O)c3)[o+]c2c1`: the growth inhibition in test [1] is 11.4%; in test [2] it was 2.2%; in test [3], 23.4%; in test [4], 4.1%; in test [5] it was 31.1%; in test [6], 28.1%.

Turning to `C/C=C/C(=O)Oc1ccc[nH]c1=O`, the growth inhibition is -10.9% in test [1]; 13.1% in test [2]; 4.85% in test [3]; -2.15% in test [4]; 11.8% in test [5]; -4.25% in test [6].

With `S=c1c(-c2ccccc2)cnc2sccn12`, the growth inhibition was 40.9% in test [1]; 29.8% in test [2]; 8.3% in test [3]; -22.6% in test [4]; 19.8% in test [5]; 18.4% in test [6].

`CN(C)C(=S)Oc1c([N+](=O)[O-])cc([N+](=O)[O-])cc1C(C)(C)C`: the growth inhibition in test [1] is 94% (active); in test [2], 89.9% (active); in test [3], 93.8% (active); in test [4], 78% (active); in test [5] it was 92.6% (active); in test [6], 95% (active).

Regarding `CC1=NN(C(=O)Cc2ccccc2)C(=O)/C1=C\c1ccc(O)cc1`, the growth inhibition is -18.9% in test [1]; -36.1% in test [2]; -47.4% in test [3]; -4.2% in test [4]; -13.2% in test [5]; -29.2% in test [6].

With `CCC(=O)C1(C)OC1C(C)CC(C)C1OC(=O)CC2(O)CC=C(C)C(O2)/C(C)=C/CCCC(OC2CC(OC(N)=O)C(O)C(C)O2)/C=C/C(C)C(O)C1C` (stereo unspecified), the growth inhibition in test [1] is 78% (active); in test [2], 83.5% (active); in test [3], 82.5% (active); in test [4], 84.5% (active); in test [5], 85.2% (active); in test [6], 83.2% (active).

`C[n+]1cccc(C#N)c1`: the growth inhibition was 6.55% and 5.2% in test [1]; 4.6% and -7.45% in test [2]; -0.95% and 0.4% in test [3]; -14.8% and -21.6% in test [4]; 2.3% and -6.65% in test [5]; -0.5% and 10.1% in test [6].

Take `CCN(CC)CCNC(=O)c1cc(N2CCOCC2)ccn1`: the growth inhibition in test [1] is 23.3%; in test [2], 11.7%; in test [3], 18.5%; in test [4], 1.05%; in test [5], 30.6%; in test [6], 45.5%.
